Assay results published in PubChem BioAssay AID1159580 (chemical genetic matrix, 2015).
Several values for one entry are separate records, joined by “and”; a condition that tells them apart may be missing. Identical values can stand only once. Screen size: about 5,500 compounds; about 2,000 (36%) were called active. Another 18% or so got no clear call; they are omitted. No stated cut-off is given here; in the data, active means normalized growth mostly below about 0.91 (no sharp cut-off); inconclusive means no clear call, values can overlap the other calls; inactive means mostly above about 0.92. The list shows a part of the results.

Test: chemical genetic growth profiling, strain panel (AID 1159580);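 further: tested at 20 µM; growth read once vehicle control cultures reached saturation at 30 °C; 1 = growth at the plate median or of vehicle wells; lower values mean less growth of the strain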
Conditions: growth OD

Measured: normalized growth

O=C(C1CCCCC1)N1CC(=O)N2CCc3ccccc3C2C1 (centres undefined)
inactive: S. cerevisiae deletion strains, locus YJR075W, strain HOC1, hits give low values 1 | S. cerevisiae deletion strains, locus YKL009W, strain mrt4, hits give low values 1.02 | S. cerevisiae deletion strains, locus YKL068W, hits give low values 1 | S. cerevisiae deletion strains, locus YKL085W, strain MDH1 (second series), hits give low values 1.01 | S. cerevisiae deletion strains, locus YKL085W, strain MDH1, hits give low values 1.01 | S. cerevisiae deletion strains, locus YKL160W, strain elf1, hits give low values 1.01 | S. cerevisiae deletion strains, locus YKL190W, strain CNB1, hits give low values 1 | S. cerevisiae deletion strains, locus YKR001C, strain vps1, hits give low values 1.01 | S. cerevisiae deletion strains, locus YKR026C, strain gcn3, hits give low values 1.01 | S. cerevisiae deletion strains, locus YKR091W, strain srl3, hits give low values 1.01 | S. cerevisiae deletion strains, locus YLL001W, strain dnm1, hits give low values 1.06 | S. cerevisiae deletion strains, locus YLL026W, hits give low values 1.01 | S. cerevisiae deletion strains, locus YLL041C, strain sdh2, hits give low values 0.995 | S. cerevisiae deletion strains, locus YLR027C, strain aat2, hits give low values 0.984 | S. cerevisiae deletion strains, locus YLR039C, strain RIC1, hits give low values 1.01 | S. cerevisiae deletion strains, locus YLR058C, strain SHM2, hits give low values 1 | S. cerevisiae deletion strains, locus YLR102C, strain apc9, hits give low values 1.01 | S. cerevisiae deletion strains, locus YLR113W, strain HOG1, hits give low values 1.01 | S. cerevisiae deletion strains, locus YLR221C, strain rsa3, hits give low values 1.03 | S. cerevisiae deletion strains, locus YLR258W, strain gsy2, hits give low values 1.03 | S. cerevisiae deletion strains, locus YLR262C, strain YPT6 (second series), hits give low values 1.04 | S. cerevisiae deletion strains, locus YLR262C, strain YPT6, hits give low values 1.02 | S. cerevisiae deletion strains, locus YLR268W, strain sec22, hits give low values 1.03 | S. cerevisiae deletion strains, locus YLR320W, strain mms22, hits give low values 1.02 | S. cerevisiae deletion strains, locus YLR330W, strain CHS5, hits give low values 1.01 | S. cerevisiae deletion strains, locus YLR342W, strain FKS1 (second series), hits give low values 1.01 | S. cerevisiae deletion strains, locus YLR342W, strain FKS1, hits give low values 1.01 | S. cerevisiae deletion strains, locus YLR357W, strain rsc2, hits give low values 0.998 | S. cerevisiae deletion strains, locus YLR370C, strain arc18, hits give low values 1.02 | S. cerevisiae deletion strains, locus YLR371W, strain rom2, hits give low values 1.01 | S. cerevisiae deletion strains, locus YLR384C, strain iki3, hits give low values 1.01 | S. cerevisiae deletion strains, locus YLR418C, strain cdc73, hits give low values 1.01 | S. cerevisiae deletion strains, locus YML016C, strain PPZ1, hits give low values 0.999 | S. cerevisiae deletion strains, locus YML032C, strain rad52, hits give low values 1.01 | S. cerevisiae deletion strains, locus YML120C, strain ndi1, hits give low values 1.04 | S. cerevisiae deletion strains, locus YML124C, strain tub3, hits give low values 1 | S. cerevisiae deletion strains, locus YMR058W, strain fet3, hits give low values 1 | S. cerevisiae deletion strains, locus YMR078C, strain ctf18, hits give low values 0.997 | S. cerevisiae deletion strains, locus YMR125W, strain sto1, hits give low values 1.02 | S. cerevisiae deletion strains, locus YMR129W, hits give low values 1.01 | S. cerevisiae deletion strains, locus YMR205C, strain PFK2, hits give low values 1.02 | S. cerevisiae deletion strains, locus YMR223W, strain ubp8, hits give low values 0.987 | S. cerevisiae deletion strains, locus YMR231W, strain pep5, hits give low values 1 | S. cerevisiae deletion strains, locus YMR263W, strain SAP30, hits give low values 1 | S. cerevisiae deletion strains, locus YMR307W, strain GAS1, hits give low values 1 and 0.995 | S. cerevisiae deletion strains, locus YNL067W, strain RPL9B, hits give low values 1 | S. cerevisiae deletion strains, locus YNL071W, strain lat1, hits give low values 0.996 | S. cerevisiae deletion strains, locus YNL153C, strain GIM3, hits give low values 1.03 | S. cerevisiae deletion strains, locus YNL175C, strain NOP13, hits give low values 1.01 | S. cerevisiae deletion strains, locus YNL183C, strain NPR1, hits give low values 0.96 | S. cerevisiae deletion strains, locus YNL197C, strain WHI3, hits give low values 1.01 | S. cerevisiae deletion strains, locus YNL209W, strain ssb2, hits give low values 1 | S. cerevisiae deletion strains, locus YNL224C, strain SQS1, hits give low values 1.02 | S. cerevisiae deletion strains, locus YNL233W, strain BNI4, hits give low values 0.995 | S. cerevisiae deletion strains, locus YNL248C, strain rpa49, hits give low values 0.893 | S. cerevisiae deletion strains, locus YNL250W, strain rad50, hits give low values 1.01 | S. cerevisiae deletion strains, locus YNL271C, strain bni1, hits give low values 1 | S. cerevisiae deletion strains, locus YNL298W, strain CLA4, hits give low values 1.01 | S. cerevisiae deletion strains, locus YNL307C, strain MCK1, hits give low values 1.02 | S. cerevisiae deletion strains, locus YNL322C, strain KRE1 (second series), hits give low values 1.02 | S. cerevisiae deletion strains, locus YNL322C, strain KRE1, hits give low values 1 and 1.01 | S. cerevisiae deletion strains, locus YNR049C, strain mso1, hits give low values 1 | S. cerevisiae deletion strains, locus YNR052C, strain pop2, hits give low values 1.01 | S. cerevisiae deletion strains, locus YOL006C, strain TOP1, hits give low values 0.912 | S. cerevisiae deletion strains, locus YOL012C, strain htz1 0.872 | S. cerevisiae deletion strains, locus YOL147C, strain pex11, hits give low values 1.01 | S. cerevisiae deletion strains, locus YOR001W, strain rrp6, hits give low values 0.971 | S. cerevisiae deletion strains, locus YOR061W, strain CKA2, hits give low values 1 | S. cerevisiae deletion strains, locus YOR069W, strain VPS5, hits give low values 1 | S. cerevisiae deletion strains, locus YOR070C, strain gyp1, hits give low values 1 | S. cerevisiae deletion strains, locus YOR080W, strain dia2, hits give low values 1.01 | S. cerevisiae deletion strains, locus YOR083W, strain WHI5 (second series), hits give low values 1.01 | S. cerevisiae deletion strains, locus YOR083W, strain WHI5, hits give low values 1.03 | S. cerevisiae deletion strains, locus YOR106W, strain vam3, hits give low values 1.01 | S. cerevisiae deletion strains, locus YOR136W, strain idh2, hits give low values 1.01 | S. cerevisiae deletion strains, locus YOR144C, strain elg1, hits give low values 1.01 | S. cerevisiae deletion strains, locus YOR184W, strain ser1, hits give low values 1 | S. cerevisiae deletion strains, locus YOR231W, strain MKK1, hits give low values 1 | S. cerevisiae deletion strains, locus YOR265W, strain rbl2, hits give low values 1 | S. cerevisiae deletion strains, locus YOR270C, strain vph1, hits give low values 0.955 | S. cerevisiae deletion strains, locus YOR290C, strain snf2, hits give low values 1.02 | S. cerevisiae deletion strains, locus YOR316C, strain cot1, hits give low values 1 | S. cerevisiae deletion strains, locus YPL051W, strain arl3, hits give low values 0.988 | S. cerevisiae deletion strains, locus YPL078C, strain atp4, hits give low values 0.974 | S. cerevisiae deletion strains, locus YPL106C, strain sse1, hits give low values 1.04 | S. cerevisiae deletion strains, locus YPL240C, strain hsp82, hits give low values 0.998 | S. cerevisiae deletion strains, locus YPL241C, strain CIN2, hits give low values 1 | S. cerevisiae deletion strains, locus YPL256C, strain CLN2, hits give low values 0.965 | S. cerevisiae deletion strains, locus YPR119W, strain clb2, hits give low values 1 | S. cerevisiae deletion strains, locus YPR141C, strain kar3, hits give low values 1.01 | S. cerevisiae deletion strains, locus YPR163C, strain tif3, hits give low values 1.02 | S. cerevisiae deletion strains, locus YPR167C, strain met16, hits give low values 1.02 | S. cerevisiae deletion strains, strain wtn01, hits give low values 1.02 | S. cerevisiae strains, strain wild type, hits give low values 0.999
